D2 ag-1 = activates the human D2 dopamine receptor | AID 624465 | activation, % (no concentration beside the values) | DiscoveRx PathHunter D2 beta-arrestin, luminescence, 90 min; 100% = 57 uM dopamine signal | P14416 | actives 0.084% (n = 360,000); in the data active = activation above about 40%
Target sequence (P14416 whole entry, looked up): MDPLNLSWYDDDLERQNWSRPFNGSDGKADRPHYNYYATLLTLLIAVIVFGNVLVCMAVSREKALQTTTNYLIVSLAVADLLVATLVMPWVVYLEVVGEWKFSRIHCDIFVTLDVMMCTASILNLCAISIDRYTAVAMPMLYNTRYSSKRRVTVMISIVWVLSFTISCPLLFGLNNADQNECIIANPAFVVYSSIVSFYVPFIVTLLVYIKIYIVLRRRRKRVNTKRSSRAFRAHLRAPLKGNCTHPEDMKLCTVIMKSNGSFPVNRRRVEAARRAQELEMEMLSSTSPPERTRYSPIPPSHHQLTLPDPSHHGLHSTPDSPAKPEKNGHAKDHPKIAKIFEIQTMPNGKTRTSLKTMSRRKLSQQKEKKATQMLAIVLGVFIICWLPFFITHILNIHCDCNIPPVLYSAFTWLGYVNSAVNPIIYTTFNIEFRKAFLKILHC
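Agonist mode: compounds alone added to overnight-plated D2 PathHunter cells for 90 min at 37 C, with 57 uM final dopamine (EC100) defining full response. Beta-arrestin recruitment detected by chemiluminescent reagent, read after 1 h at ambient temperature.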
D2 PAM-1 = positive allosteric modulators of human D2 dopamine receptor. P14416. HEK293 T-REx D2, calcium flux, EC20 dopamine potentiation. potentiation, % at 10 µM. actives 0.34% (n = 340,000). AID 485347;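 active = potentiation over 3 SD above the plate norm, cut at about 30% in these data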; also: 0% is about no effect
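Potentiation of an EC20 dopamine calcium response measured kinetically over 180 s, after a preceding 180 s compound-only read flagging agonists. Cells: inducible Hek293 Trex D2 line, 4000/well, cultured overnight at 30 C before dye loading.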
D2 antag = antagonizes the human D2 dopamine receptor. P14416. HEK293 TREx D2 cells, calcium flux, dopamine EC80. inhibition, % at 10 µM. actives 2% (n = 340,000). AID 485344; in the data active = inhibition above about 30%; inactive = below that, where a call was filed; also: 0% is about no effect
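Antagonism is scored as inhibition of an EC80 dopamine-evoked calcium signal in a force-coupled, tetracycline-inducible HEK293 T-REx D2 line, with compound present 180 s before agonist.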
D2 ag-2 = D2 dopamine receptor (human) agonism; HEK293 T-REx D2 cells, calcium flux agonist mode; activation, % at 2 µM; AID 485358; actives 0.53% (n = 340,000); P14416;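 active = activation over 3 SD above normal in the single-dose calcium agonist read, cut at about 30% in these data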; also: 0% is about no effect
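In this primary screen, compounds producing a positive calcium signal within 180 s of addition to tetracycline-induced, force-coupled HEK293 Trex D2 cells are flagged; cells are dye-loaded with a no-wash calcium kit beforehand.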
D2 PAM-2 = human D2 receptor positive allosteric modulation; DiscoveRx D2 beta-arrestin cells, luminescence, 90 min; 100% = 57 uM dopamine signal; AID 624464; P14416; actives 0.23% (n = 360,000); potentiation, % (no concentration beside the values); in the data active = potentiation above about 50%
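PathHunter beta-arrestin assay in DiscoveRx D2 cells. Compounds were added with an EC20 of dopamine (50 nM final) for 90 min at 37 deg C. Luminescence was read 1 h after detection reagent, with 57 uM dopamine as the EC100 control.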
* = called active by the depositor; ? = inconclusive; . = no result given; ! = a repeat was not active. A selection: hits, their analogues and other compounds. The true share with any hit is near 2.4%.

SMILES | D2 ag-1 | D2 PAM-1 | D2 antag | D2 ag-2 | D2 PAM-2
Cc1cccc(-n2c(=O)c3c(n4cnnc24)-c2ccccc2CC32CCCCC2)c1 | -2.1 | 40.5* | 31.4* | 0.3 | -2.2
Cc1cccc(N2C(=O)C3C4C=CC(CC4)C3C2=O)c1 (centres undefined) | -7.4 | 20.7 | 3.6 | 0.2 | 15.6
CN(C(=O)COC(=O)C1CCN(S(=O)(=O)c2ccc3c(c2)OCCO3)CC1)c1ccccc1 | -1.1 | 7.0 | 6.1 | 0.7 | -5.6
CCC(CNc1cc(OC)cc2cccnc12)NC1CCCCC1 (centres undefined) | 7.3 | -18.3 | 47.1* | -0.9 | -19.3
CCOC(=O)C1=C(CS(=O)(=O)c2ccccc2)NC(=O)NC1c1ccccc1OCC (centres undefined) | -1.6 | -11.8 | 36.1* | 0.3 | -2.7
Cc1ccc(C(=O)n2nc(C)c(S(=O)(=O)N3CCCCCC3)c2C)cc1 | . | 3.4 | . | 0.7 | .
N#C/C(=C/c1ccc(-c2ccc(S(N)(=O)=O)cc2)o1)C(=O)Nc1ccccc1 | 8.6 | -6.7 | 3.5 | -0.6 | -2.0
CCC1Oc2ccccc2N(CC(=O)NCc2ccccc2)C1=O (centres undefined) | . | 6.8 | . | 0.4 | .
COC(=O)c1cc(CN2CCN(c3ccccc3C)CC2)ccc1O | -3.5 | -12.7 | 57.9* | -1.3 | -20.9
COc1ccc(-c2c(-c3ccccc3)c(C(=O)C(=O)NCCCN(C)C)n3ccc4cc(OC)c(OC)cc4c23)cc1OC | -2.5 | -23.7 | 48.3* | 0.4 | -15.8
CCCS(=O)(=O)N1CCC(C(=O)NCCCN2CCC(Cc3ccccc3)CC2)CC1 | -2.1 | -3.4 | 32.9* | 0.8 | -21.9
N/C(=N\OC(=O)c1ccccc1[N+](=O)[O-])c1cccnc1 | ? | -2.4 | -4.7 | 0.7 | 108.2*
CC(C)C(NS(=O)(=O)c1ccc2c(c1)oc(=O)n2C)C(=O)N1CCN(C2CCCCC2)CC1 (centres undefined) | -1.1 | 1.5 | 30.6* | 1.3 | -3.2
COc1cccc(CNC(=O)c2cc(S(=O)(=O)N3CCCCCC3)cn2C)c1 | . | 1.4 | . | 0.5 | .
O=C(c1ccc(N2CCOCC2)c([N+](=O)[O-])c1)N1CCN(c2ccccc2)CC1 | -4.2 | . | . | . | -2.2
Cn1ccc2cc(S(=O)(=O)N3CCC(C(=O)NCCc4ccccc4)CC3)ccc21 | . | -6.8 | . | 0.5 | .
O=c1c(Cc2ccc(F)cc2)c(O)ccn1CCc1ccccn1 | -4.4 | -7.0 | 40.9* | 0.8 | -1.9
COc1ccc(-c2noc(CSc3nnc(C)n3-c3ccc(F)cc3)n2)cc1 | . | 0.6 | . | -0.8 | .
Cc1nc2ccc(NC(=O)c3ccc4ccccc4n3)cc2s1 | -1.5 | 31.4* | -3.6 | -1.8 | -2.6
Cc1ccccc1NC(=O)CCCn1nc(C)c2c(C)n(-c3ccccc3)nc2c1=O | 2.5 | -2.6 | -8.3 | 0.2 | -7.9
CCCSc1nnc(NC(=O)Cc2coc3cc(C)ccc23)s1 | . | -5.9 | . | . | .
Cn1ccc2cc(S(=O)(=O)N3CCCN(C(=O)Nc4ccccc4Br)CC3)ccc21 | . | -1.5 | . | 0.0 | .
Cc1cc(C)nc(OC(C(=O)O)C(OCC(C)C)(c2ccccc2)c2ccccc2)n1 (centres undefined) | 2.8 | -6.1 | -9.1 | 2.4 | 71.5*
COc1ccc(NC(=O)c2oc3ccccc3c2NC(=O)Cc2coc3cc(C)ccc23)cc1 | . | 4.8 | . | 0.6 | .
COc1ccc(C(=O)N2CCN(Cc3cc(OC)ccc3OC)CC2)cc1 | 0.5 | -24.9 | -36.1 | 0.2 | -2.8
SMILES | D2 ag-1 | D2 PAM-1 | D2 antag | D2 ag-2 | D2 PAM-2
COCCSc1ccccc1C(=O)NCCCn1ccnc1 | -0.6 | 3.5 | 38.8* | -0.1 | -8.4
COc1ccc([N+](=O)[O-])cc1NC(=O)Cn1ccsc1=N | 4.0 | -19.2 | 30.8* | 0.6 | -44.0
COc1ccc(Cl)c2sc(NC(=O)c3ccc(S(=O)(=O)N4CCOCC4)cc3)nc12 | . | 8.1 | . | 1.8 | .
OCC1(Cc2ccc(Cl)cc2)CCN(Cc2ccccc2F)CC1 | -4.6 | -16.9 | -4.5 | 1.1 | -25.2
O=C(C1CCC(CNS(=O)(=O)c2cccc3cccnc23)CC1)N1CCCC1 (centres undefined) | 0.6 | -4.0 | 10.6 | -1.9 | -2.7
CCOC(=O)C1CCCN(CCCc2ccccc2)C1 (centres undefined) | -3.2 | -22.4 | 70.0*! | 1.2 | -10.8
Cn1c(NCC(O)c2ccccc2)nc2c1c(=O)n(Cc1ccc(Cl)cc1)c(=O)n2C (centres undefined) | -1.9 | 4.5 | -13.3 | 0.4 | -1.7
Cc1ccc(C(=S)N2CCN(Cc3ccccc3)CC2)cc1 | 1.6 | -27.5 | 65.1* | -1.6 | -11.1

Assay outcomes from PubChem BioAssay.
